Compound activity deposited in PubChem BioAssay by Buhrlage Lab, Dana-Farber Cancer Institute and Novartis Institutes for BioMedical Research (Cambridge, Mass).
Sampled rows, rich in hits. Any-hit rate of the full collection: about 4.6%.
USP10 inh: human USP10 deubiquitinase inhibition; Q14694; purified USP10, Ub-rhodamine fluorescence, 60 min; inhibition, % at 20 µM; actives 1.1% (n = 47,000); AID 1645856
USP7 inh: blocks human USP7 ubiquitin-rhodamine cleavage. Q93009. purified USP7, Ub-rhodamine cleavage fluorescence. inhibition, % at 20 µM. actives 0.3% (n = 47,000)
UCHL1 inh: inhibitors of human UCHL1 deubiquitinase. inhibition, % at 20 µM. actives 0.2% (n = 47,000). purified UCHL1, Ub-rhodamine cleavage fluorescence. AID 1645859. P09936
USP8 inh: inhibitors of human USP8 deubiquitinase. purified USP8, Ub-rhodamine cleavage fluorescence, 30 min. inhibition, % at 20 µM. actives 4.2% (n = 47,000)
An asterisk follows results filed as active; . = no result given. No stated cut-off is given here; in the data, active means inhibition above about 30%; inactive means the rest.

SMILES	USP10 inh	USP7 inh	UCHL1 inh	USP8 inh
CCOC(=O)c1ccc(-n2c(=O)c(C#N)cc3c(=O)n4ccccc4nc32)cc1	-6.6	-38.4	-27.0	-40.0
Cc1ccn2c(=O)c(C(=O)NCc3ccccc3Cl)cnc2c1	-10.4	-9.0	-11.0	-29.1
COc1ccccc1Cn1c(C2CC(=O)N(C)C2)nc2ccccc21 (stereo not drawn)	-2.1	-34.2	-4.4	-20.0
O=C(O)C1CC(=O)N(Cc2ccc(-c3nc4ccccc4s3)o2)C1 (stereo not drawn)	-8.3	-82.4	-86.2	-176.4
CCCCOC(=O)c1ccc(NC(=O)C(=O)CC(=O)c2ccc(OC)cc2)cc1	7.2	-5.2	-1.7	77.3*
CCCOc1ccc(-c2cc3n(c(=N)c2C#N)CCc2cc4c(cc2-3)OCO4)cc1OC	-13.3	-66.5	-76.5	-24.2
CCc1cccc(NC(=O)c2cnc(N3CCN(C)CC3)nc2C)c1	-3.7	-1.5	3.1	1.3
Cc1nc(C2CCN(S(C)(=O)=O)CC2)cc(N2C(=O)OCC2C(C)C)n1 (stereo not drawn)	-0.3	1.5	2.9	13.9
Nc1c(-c2nc(-c3ccccc3Cl)no2)nnn1-c1ccc(Cl)cc1	60.2*	56.4*	12.4	94.3*
O=C(Cn1cnc2sc3c(c2c1=O)CCC3)NCCC1=CCCCC1	7.7	10.6	-1.0	77.9*
NC(=O)C1(N2CCCCC2)CCN(C(=O)c2[nH]nc3c2CCc2ccccc2-3)CC1	-5.1	4.4	3.9	86.5*
CC(NC(=O)Cc1ccccc1)c1nc2ccccc2n1C (stereo not drawn)	0.4	-12.1	-3.0	-2.9
O=C(Nc1ccc(Cl)cc1F)c1cc(-c2cccnc2)n[nH]1	7.0	1.1	-1.5	1.7
C=C(C)[C@@H]1CC[C@]2(C)[C@H](CC[C@@H]3[C@@H](C(C)(O)CCC=C(C)C)CC[C@]32C)[C@@]1(C)CCC(=O)O (stereo partly drawn)	92.9*	85.2*	44.5*	91.3*
COc1ccc(NC(=O)COc2ccc(C(=O)c3ccccc3)cc2)c(OC)c1	8.6	6.4	7.1	-4.2
O=C(c1[nH]nc2c1CCc1ccccc1-2)N1CCC(Cc2ccccc2)CC1	5.6	4.9	6.4	0.1
COc1ccc(NC(=O)c2cnccn2)cc1Cc1ccccc1	2.0	-8.3	0.0	3.8
COC(=O)C1CCN(C(=O)CC[C@H]2CNC(=O)[C@@H]3[C@@H](CCN3Cc3ccccc3)N2C)CC1	3.3	-20.3	6.6	19.3
Cc1cc2cc(CNC(=O)c3ccccc3C(=O)O)ccc2n1C	-8.1	-17.3	-12.7	56.3*
O=C(Nc1cccc(Br)c1)c1cc(-c2cccnc2)n[nH]1	37.1*	27.6	10.8	98.0*
CCC1Cc2c(nc(N)c3c(N)nc(N4CCCCC4)c(C#N)c23)O1 (stereo not drawn)	-10.2	-14.0	-3.3	76.7*
COc1ccc(CCC(=O)Nc2ccc3nc(N4CCN(c5ncccn5)CC4)cc(C)c3c2)cc1	13.8	0.7	-0.2	36.3*
O=C(NC(Cc1c[nH]c2ccccc12)c1nc2ccccc2[nH]1)c1ccccc1 (stereo not drawn)	-6.5	0.3	3.7	42.4*
Cc1ccc(NC(=O)Nc2ccc(C)n(CC(=O)Nc3ccc(C)c(C)c3)c2=O)cc1	65.9*	42.8*	4.7	92.5*
Cc1cccc(NC(=O)COc2cccc3ccc(N4CCC(C(N)=O)CC4)nc23)c1	10.6	1.3	-2.4	60.6*
SMILES	USP10 inh	USP7 inh	UCHL1 inh	USP8 inh
CC1(C)C2CCC1(CS(=O)(=O)Nc1ccc(F)c(Cl)c1)C(=O)C2 (stereo not drawn)	4.6	-5.8	3.2	27.1
CC(C)CNc1ncnc2c1sc1nc(-c3ccccc3)c3c(c12)CCC3	0.2	3.3	-1.5	39.0*
COc1nc2c(c(-c3ccco3)c1C#N)Cc1cc(NC(C)=O)ccc1-2	-2.2	-51.9	-1.1	65.8*
CN(C(=O)Cn1c(=O)n(CCC(=O)NCc2ccc3c(c2)OCO3)c(=O)c2ccccc21)C1CCCCC1	-0.6	-13.5	0.0	15.7
O=C(NCc1ccc(Cl)cc1)[C@@H]1Cc2nc[nH]c2CN1Cc1ccccc1	-7.9	-50.5	-4.0	24.3
Cc1cnc(N2CC[C@@H]3[C@@H](CO[C@H]3CN(C)Cc3ccco3)C2)nc1	-2.1	-0.6	-1.5	-5.8
CCC1CCCCN1CC(=O)Nc1ccc2c(c1)OCCO2 (stereo not drawn)	-0.1	-2.2	-0.9	11.9
COc1cccc(C(=O)Nc2ccc3nc(N4CCN(c5ncccn5)CC4)cc(C)c3c2)c1OC	-3.2	-76.9	-4.7	58.6*
COc1cc2c(=O)c(C(=O)c3ccc(F)cc3)cn(CC(=O)Nc3ccc(F)cc3)c2cc1OC	22.3	6.6	2.5	5.9
CN1[C@@H](CCC(=O)N2CCC(O)CC2)CNC(=O)[C@@H]2[C@H]1CCN2Cc1ncc[nH]1	-1.6	-3.7	2.7	4.7
